More than one record can exist for a structure, and the calls need not agree. Calls of active or inactive are those of the source. Rule for the calls: active = hit-call score of the fitted dose curve at least 0.9, where 1 is the maximum; inactive = score below 0.9.
The compounds below were run against Nuclear respiratory factor 1 (Homo sapiens) (UniProt Q16656) (assay: ATG_NRF1_CIS: Attagene CIS-FACTORIAL HepG2 Assay for human Nuclear Respiratory Factor 1 (NRF1) Orphan Gene (AID 2282987)). Conditions: HepG2 NRF1 cis-element reporter, Attagene multiplex; actives raise or lower the signal.
Procedure: ATG_CIS is a cell-based, multiplexed-readout assay that uses HepG2, a human liver cell line, with measurements taken at 24 hours after chemical dosing in a 24-well plate.ATG_NRF1_CIS is one of 52 assay component(s) measured or calculated from the ATG_CIS assay. It is designed to make measurements of mRNA induction, a form of inducible reporter, as detected with fluorescence intensity signals by Reverse transcription polymerase chain reaction (RT-PCR) and Capillary electrophoresis technology.Data from the assay component ATG_NRF1_CIS was analyzed into 1 assay endpoint. This assay endpoint, ATG_NRF1_CIS, was analyzed with bidirectional fitting relative to DMSO as the negative control and baseline of activity. Using a type of inducible reporter, measures of mRNA for gain or loss-of-signal activity can be used to understand the reporter gene at the transcription factor-level as they relate to the gene NRF1. Furthermore, this assay endpoint can be referred to as a primary readout, because this assay has produced multiple assay endpoints where this one serves a reporter gene function. To generalize the intended target to other relatable targets, this assay endpoint is annotated to the dna binding intended target family, where the subfamily is nuclear respiratory factors.
Human liver HepG2 cells are transiently transfected with multiple reporter transcription units (MRTUs) in 6-well plates using FuGene 6 reagent (Roche; 3 ml FuGene/1 mg DNA). The MRTU constructs are regulated by a cis-regulating element (promoter). […] A major difference between the CIS and TRANS system is that in CIS activities of endogenous TFs are measured, whereas the TRANS assay evaluates changes in activities of exogenous, chimeric NR-Gal4 proteins. […] At the end of 24 hour incubation, total RNA was isolated using TriZol reagent (Invitrogen). The isolated RNA is then reverse-transcribed using oligo(dT) primer and Mo-MLV reverse transcriptase (Invitrogen) with DNAse I (Ambion) treatment for 30 min. The one-tenth of the produced cDNA was amplified by PCR using Taq DNA polymerase (Invitrogen) and two reporter sequence-specific primers. The PCR products were fluorescently labeled by primer extension with 6-arboxyfluorescein (6-FAM) 5'-labeled reporter sequence-specific primer (2 min at 95 C, 20 s at 68 C and 10 min at 72 C) and these products were digested with 5U of HpaI (New England Biolabs) for 2h at 37 C. The fragments were purified using Qiaquick PCR columns (Qiagen), analyzed on an ABI 3130xL genetic analyzer (Applied Biosystems) with peak positions identified by using a set of X-rhodamine (ROX)-labeled MapMarker1000 molecular weight standards (BioVentures). The raw capillary electrophoresis data was processed using Attagraph software (Attagene).

Nuclear respiratory factor 1 (Homo sapiens), sequence (Q16656 whole entry, looked up): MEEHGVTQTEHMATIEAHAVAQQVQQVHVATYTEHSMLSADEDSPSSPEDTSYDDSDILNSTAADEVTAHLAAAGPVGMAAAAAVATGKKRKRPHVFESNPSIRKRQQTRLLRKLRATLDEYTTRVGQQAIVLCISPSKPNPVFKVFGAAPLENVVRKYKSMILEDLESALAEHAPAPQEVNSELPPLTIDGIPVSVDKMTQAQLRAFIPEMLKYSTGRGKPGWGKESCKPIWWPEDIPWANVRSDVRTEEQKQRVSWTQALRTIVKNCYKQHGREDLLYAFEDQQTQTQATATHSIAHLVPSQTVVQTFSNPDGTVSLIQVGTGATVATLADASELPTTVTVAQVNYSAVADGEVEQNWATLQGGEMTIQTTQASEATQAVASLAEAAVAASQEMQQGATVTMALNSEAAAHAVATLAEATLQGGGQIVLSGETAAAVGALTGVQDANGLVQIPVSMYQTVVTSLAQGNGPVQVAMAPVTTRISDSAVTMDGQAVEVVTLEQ

| SMILES | outcome | AC50 |
| --- | --- | --- |
| COC(=O)c1ccccc1CS(=O)(=O)NC(=O)Nc1nc(OC)cc(OC)n1 | inactive |  |
| CCc1ccc(C(=O)NN(C(=O)c2cc(C)cc(C)c2)C(C)(C)C)cc1 | inactive |  |
| O=C(O)COc1ccc(Cl)cc1Cl | inactive |  |
| CNC(=O)Oc1ccccc1OC(C)C | inactive |  |
| COC(=O)c1ccccc1S(=O)(=O)NC(=O)N(C)c1nc(C)nc(OC)n1 | inactive |  |
| O=C(O)C(F)(F)C(F)(F)C(F)(F)C(F)(F)C(F)(F)C(F)(F)C(F)(F)F | inactive |  |
| CCCN(CCOc1c(Cl)cc(Cl)cc1Cl)C(=O)n1ccnc1 | inactive |  |
| COP(=S)(OC)Oc1ccc([N+](=O)[O-])cc1 | inactive |  |
| CC(C)OC(=O)Nc1cccc(Cl)c1 | inactive |  |
| Cc1[nH]c(=O)n(C(C)(C)C)c(=O)c1Cl | inactive |  |
| O=C1c2ccccc2C(=O)N1SC(Cl)(Cl)Cl | inactive |  |
| CNC(=O)/C=C(\C)OP(=O)(OC)OC | inactive |  |
| COC(=O)c1ccccc1S(=O)(=O)NC(=O)Nc1nc(C)nc(OC)n1 | inactive |  |
| CC(C)N(C(=O)COc1nnc(C(F)(F)F)s1)c1ccc(F)cc1 | inactive |  |
| C[C@H]1[C@H](c2ccc(Cl)cc2)SC(=O)N1C(=O)NC1CCCCC1 | inactive |  |
| CCS(=O)(=O)c1cccnc1S(=O)(=O)NC(=O)Nc1nc(OC)cc(OC)n1 | inactive |  |
| CCC(C)(NC(=O)c1cc(Cl)c(C)c(Cl)c1)C(=O)CCl (stereo not given) | inactive |  |
| O=[N+]([O-])/N=C1\NCCN1Cc1ccc(Cl)nc1 | inactive |  |
| CCOc1nc(NC)nc(NC(=O)NS(=O)(=O)c2ccccc2C(=O)OC)n1 | inactive |  |
| O=S(=O)(O)C(F)(F)C(F)(F)C(F)(F)C(F)(F)C(F)(F)C(F)(F)C(F)(F)C(F)(F)F | inactive | 111 µM (active) |

| SMILES | outcome | AC50 |
| --- | --- | --- |
| COP(=S)(OC)Oc1ccc(SC)c(C)c1 | inactive |  |
| CCC(C)Nc1c([N+](=O)[O-])cc(C(C)(C)C)cc1[N+](=O)[O-] (stereo not given) | inactive |  |
| CCC(C)(C)C(=O)OC1=C(c2ccc(Cl)cc2Cl)C(=O)OC12CCCCC2 | inactive |  |
| N#Cc1c(Cl)c(Cl)c(Cl)c(C#N)c1Cl | inactive |  |
| CCN(CC)C(=O)SCc1ccc(Cl)cc1 | inactive |  |
| O=[N+]([O-])c1c(Cl)c(Cl)c(Cl)c(Cl)c1Cl | inactive |  |
| ClC1C(Cl)C(Cl)C(Cl)C(Cl)C1Cl (stereo not given) | inactive |  |
| Clc1ccccc1-c1nnc(-c2ccccc2Cl)nn1 | inactive |  |
| COc1cc(OC)nc(NC(=O)NS(=O)(=O)c2cc(NC=O)ccc2C(=O)N(C)C)n1 | inactive |  |
| COc1nn(CSP(=S)(OC)OC)c(=O)s1 | inactive |  |
| CC(C)(C)C(O)C(Oc1ccc(Cl)cc1)n1cncn1 (stereo not given) | inactive |  |
| OCCOc1ccccc1 | inactive |  |
| COP(=O)(OC)OC=C(Cl)Cl | inactive |  |
| CNC(=O)Oc1cccc(N=CN(C)C)c1 | inactive |  |
| CCOC1Oc2ccc(OS(C)(=O)=O)cc2C1(C)C (stereo not given) | inactive |  |
| O=S1OCC2C(CO1)C1(Cl)C(Cl)=C(Cl)C2(Cl)C1(Cl)Cl (stereo not given) | inactive |  |
| N#CN | inactive |  |
| [2H]C1([2H])[n+]2ccccc2-c2cccc[n+]2C1([2H])[2H] | inactive |  |
| Cc1cc(C)nc(NC(=O)NS(=O)(=O)c2ccccc2C(=O)OC2COC2)n1 | inactive |  |

Source: PubChem BioAssay (EPA / NIEHS)
